Data reported in PubChem BioAssay AID588511 (Johns Hopkins Ion Channel Center, 2011).
About 3,600 (1.2%) of roughly 310,000 compounds were called active.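 How the source made its calls: active means ratio plate-corrected score three or more library SD toward inhibition, starting fluorescence score within five deviations; inactive means the rest.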 What follows is part of a selection rich in actives, with near analogues and random picks from the rest.

target: Anoctamin-1 (Mus musculus) (UniProt Q8BHY3); assay: TMEM16A chloride channel inhibitors, primary screen, cell-based, HTS (AID 588511); conditions: HEK293 TMEM16A/YFP iodide influx fluorescence, ionomycin; at 10 µM;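 on normalized B-score (activity score, 25-100; higher = stronger inhibition): score derived from kinetic fluorescence span divided by baseline fluorescence per well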
Sequence (Q8BHY3 whole entry, looked up): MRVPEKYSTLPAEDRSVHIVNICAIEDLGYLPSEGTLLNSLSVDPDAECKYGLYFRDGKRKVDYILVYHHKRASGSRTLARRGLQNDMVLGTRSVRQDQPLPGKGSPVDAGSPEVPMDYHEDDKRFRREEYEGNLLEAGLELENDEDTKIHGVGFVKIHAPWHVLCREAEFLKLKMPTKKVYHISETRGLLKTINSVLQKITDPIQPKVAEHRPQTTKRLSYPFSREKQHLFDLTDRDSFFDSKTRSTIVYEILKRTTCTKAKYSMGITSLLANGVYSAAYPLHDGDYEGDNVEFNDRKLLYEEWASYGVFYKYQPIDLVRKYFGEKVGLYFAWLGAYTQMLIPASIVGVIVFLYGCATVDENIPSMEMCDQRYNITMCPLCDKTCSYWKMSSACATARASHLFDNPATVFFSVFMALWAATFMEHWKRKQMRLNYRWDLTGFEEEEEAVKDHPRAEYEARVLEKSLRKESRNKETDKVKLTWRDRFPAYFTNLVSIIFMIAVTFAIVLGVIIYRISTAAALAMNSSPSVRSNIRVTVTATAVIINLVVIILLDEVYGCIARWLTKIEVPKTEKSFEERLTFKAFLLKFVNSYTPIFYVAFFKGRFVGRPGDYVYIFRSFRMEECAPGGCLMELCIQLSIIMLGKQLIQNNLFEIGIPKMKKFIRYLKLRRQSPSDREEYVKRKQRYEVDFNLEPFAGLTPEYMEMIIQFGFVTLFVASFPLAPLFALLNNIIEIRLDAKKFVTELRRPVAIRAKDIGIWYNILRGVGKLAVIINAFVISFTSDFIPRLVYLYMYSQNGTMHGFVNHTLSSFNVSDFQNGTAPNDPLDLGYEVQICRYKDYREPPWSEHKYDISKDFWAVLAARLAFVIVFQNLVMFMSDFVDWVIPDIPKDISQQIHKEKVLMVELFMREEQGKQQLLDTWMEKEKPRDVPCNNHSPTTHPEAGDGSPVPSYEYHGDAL

Row | Structure (SMILES) | normalized B-score (activity score, 25-100; higher = stronger inhibition)
1 | COc1ccc(-n2c(C)cc(C(=O)CSc3nnc(-c4cccs4)o3)c2C)cc1 | 100 (active)
2 | CN(C)CCCN(C(=O)c1ccc(S(=O)(=O)N2CCCc3ccccc32)cc1)c1nc2ccc(F)cc2s1 | inactive
3 | CCCC(=O)Nc1ccccc1N1CCN(C(=O)c2ccccc2)CC1 | 25 (active)
4 | Cc1ccccc1NC(=O)C(C)c1ccc(-c2ccccc2)c(F)c1 (stereo not given) | 100 (active)
5 | Cc1cccc(NC(=O)CSc2nnc(CCCCCNC(=O)OC(C)(C)C)o2)c1C | inactive
6 | Cc1c(C(=O)OCC(=O)N2CCCC2=O)oc2ccccc12 | inactive
7 | COC(=O)[C@@H]1C[C@@]2(O)[C@H](O)[C@H](O)[C@H](O)C[C@H]2N1Cc1ccc(C(C)(C)C)cc1 | inactive
8 | CCC(C(=O)NCc1cccnc1)n1nc(C)c2sc3ccccc3c2c1=O (stereo not given) | inactive
9 | CC(=O)N/N=C(\C)c1ccc(Br)cc1Br | inactive
10 | O=C(NCc1ccc2c(c1)OCO2)c1cc(F)c(F)cc1Cl | inactive
11 | N#Cc1nc(N)nc(N(c2ccccc2)c2ccccc2)n1 | 100 (active)
12 | COc1ccc(-c2csc(NC(=O)COC(=O)c3ccc(Br)o3)n2)cc1 | inactive
13 | COc1cc(CC(=O)Nc2nc(-c3ccc(F)c(F)c3)cs2)cc(OC)c1OC | 25 (active)
14 | CCOC(=O)c1cccc(NC(=O)CCOc2ccccc2)c1 | inactive
15 | C#CCOCCOCCOCCNc1nc(N2CCN(C(=O)CCCCCCCCCCNC(=O)[C@H](CCCCN)n3cc(C)nn3)CC2)nc(N2CCN(C(=O)CCCCCCCCCCNC(=O)[C@H](CO)n3cc(CCCSC)nn3)CC2)n1 | 100 (active)
16 | CCc1cc2c(NC(Cc3ccccc3)C(=O)O)ncnc2s1 (stereo not given) | inactive
17 | Cc1ccc(NC(=O)CN(C)CC(=O)Nc2cccc(F)c2)cc1[N+](=O)[O-] | 100 (active)
18 | COc1ccc(CNC(=O)C(=O)N2CCC3(CC2)OCCN3S(=O)(=O)c2ccc(C)cc2)cc1 | inactive
19 | CCNC(=O)CC1C(=O)N(c2ccc(F)cc2)C(=O)N1CCc1sccc1C (stereo not given) | inactive
20 | CCOCCCNC(=O)c1cn(CC(C)C)c(=O)c2c1c1ccccc1n2C | inactive
21 | N#CC1=C(SCc2ccc(C#N)cc2)N=C(N)C(c2nc(-c3ccccc3)cs2)C12CCCCC2 (stereo not given) | inactive
22 | COc1cccc(NC(=O)CCc2nnc3ccc(N4CCC(C)CC4)nn23)c1 | inactive
23 | CC1CN(C(=O)c2ccc3c(c2)OCO3)OC(c2ccccc2)O1 (stereo not given) | inactive
24 | C/C(=N\NS(=O)(=O)c1ccc(Cl)cc1)c1ccc(NC(=O)c2ccco2)cc1 | inactive
25 | O=C(Nc1cccnc1)c1noc2c1CCCCC2 | inactive

Row | Structure (SMILES) | normalized B-score (activity score, 25-100; higher = stronger inhibition)
26 | Cc1ccc(CN(N=Nc2nonc2N)c2nonc2N)c(C)c1 | 25 (active)
27 | Cc1ccc(C(=O)NNC(=O)C(C)Oc2ccc3ccccc3c2)o1 (stereo not given) | inactive
28 | CN(C)c1ccc(/C=C2\NC(=S)N(Cc3ccccc3)C2=O)cc1 | inactive
29 | O=C(CC1C(=O)NCCN1CC(c1ccccc1)c1ccccc1)NCCc1cn[nH]c1 (stereo not given) | inactive
30 | Nc1nonc1-n1nnc(C(=O)N/N=C/c2cc(Br)ccc2O)c1CSC1=NCCS1 | inactive
31 | C=CCn1c(SCC(=O)NCc2ccccc2)nnc1-c1cc(Br)ccc1O | inactive
32 | Cc1ccc(-c2nn(C(C)(C)C)c3ncnc(N)c23)cc1 | inactive
33 | Cc1[nH]n(-c2cccc(Cl)c2)c(=O)c1/C=N/n1c(C)nc2ccccc2c1=O | inactive
34 | O=C(CSc1nnc(-c2cccs2)n1Cc1ccccc1)N1CCc2ccccc2C1 | inactive
35 | COC(=O)c1ccccc1NC(=O)c1ccccc1NS(C)(=O)=O | inactive
36 | Cc1cc2cc3c(cc2nc1SCC(=O)Nc1c(C)cccc1C)CCC3 | inactive
37 | CC(C)OCCCNc1ncnc2c1[nH]c1ccc(F)cc12 | 100 (active)
38 | Cc1cc(N=Nc2ccc3ccccc3c2)ccc1O | inactive
39 | COc1ccc(NCc2nnc(SCc3ccccc3)n2-c2ccc(OC)cc2)cc1 | inactive
40 | O=C(CSc1nnnn1-c1ccc(O)cc1)c1ccc(F)cc1 | inactive
41 | CN(Cc1ccccc1)C(=O)CCc1ccccc1 | inactive
42 | NC(=O)c1c(Nc2nc3c(F)cccc3s2)sc2c1CCCC2 | 25 (active)
43 | CN(C)c1cc(-c2ccc(F)cc2)oc(=O)c1Cl | inactive
44 | Cc1c(CN2CC[C@@H](N3CCN(c4ccccn4)CC3)[C@H](O)C2)[nH]c2ccc(F)cc12 | inactive
45 | O=C(NCc1cccnc1)c1ccccc1NC(=O)c1c(F)cccc1F | inactive
46 | CCC(=O)NC(Nc1nc2ccc(C)cc2s1)(C(=O)OC)C(F)(F)F (stereo not given) | inactive
47 | O=C(CCNC(=O)c1ccc(Br)cc1)NCCCc1ccccc1 | inactive
48 | Cc1ccc(-c2csc(-c3cc(C)on3)n2)cc1 | inactive
49 | C#CCOCCOCCOCCNc1nc(N2CCN(C(=O)CCCCCCCCCCNC(=O)Cn3cc(CCCCCN)nn3)CC2)nc(N2CCN(C(=O)CCCCCCCCCCNC(=O)[C@H](CO)n3cc(CCCSC)nn3)CC2)n1 | inactive
50 | O=C(c1ccc(CSc2ccccc2)cc1)N1CCCCCC1 | inactive
